High-throughput results from PubChem BioAssay.
Only some compounds are listed: those with a hit (about 0.65% of all), similar ones and a draw of the others.
NS1 function inh = qHTS Assay for Inhibitors of Influenza NS1 Protein Function; Potency, µM (highest dose often 46.1 µM); actives 0.4% (n = 270,000); also: actives are rising curves; nearly all actives have a fitted effect of over 50% in size
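In this qHTS, NS1 from influenza A is expressed in budding yeast, where it slows growth. Cells are switched from glucose to 2% galactose medium (pH 6.0, -URA), treated with compound, and growth recovery is read at OD600.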
AMA1-RON2 inh = qHTS for Inhibitors of AMA1-RON; Towards Development of Antimalarial Drug Lead: Primary Screen | actives 0.2% (n = 360,000) | AlphaScreen AMA1-biotinylated RON2 peptide binding | Potency, µM (doses to about 58.2 µM), hits mostly inhibitors | Plasmodium falciparum AMA1 (3D7) - RON2 peptide interaction | AID 720542, 2013; active = well fitted inhibition curve with a large enough effect; inconclusive = small, poorly fitted or top-dose-only effect; inactive = no such curve, though single readings can be large or run the other way; also: nearly all actives have a fitted effect of over 45% in size
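AMA1 (3D7) with his tag at 25 nM final met compounds first, then biotinylated RON2 peptide at 25 nM; detection used donor plus acceptor beads, 10 µg/mL apiece, read by AlphaScreen after 30 min at room temperature.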
SARS PLpro yeast = qHTS of Yeast-based Assay for SARS-CoV PLP. S. cerevisiae expressing SARS-CoV PLpro, growth rescue. Potency, µM (titrated, usually from 32.9 µM), usual class: activators. actives 0.19% (n = 330,000). AID 485353, 2010; also: nearly all actives have a fitted effect of over 55% in size
Flu NS1 inh = Assay for Inhibitors of Influenza NS1 Protein Function: Hit Validation | shares compounds with NS1 function inh | influenza NS1 function cell assay, 15-point titration | activity change, negative = inhibition, % at 32.9 µM | 1,400 tested, under 10 active
Large screens that a line does not name were inactive (follow-up assays come after a bar, where shown). Unless noted, calls follow the shape of the full dose curve.

COc1ccc(S(=O)(=O)Nc2ccc3c(c2)C(=O)N([C@H](C)CO)C[C@H](C)[C@@H](CN(C)S(=O)(=O)c2c(C)noc2C)O3)cc1	none (no result: NS1 function inh)
CCCOc1ccc(-c2c(C(=O)N/N=C/c3cccnc3)nnn2-c2nonc2N)cc1	none
O=C(O)CN1C(=O)C2C3CC(C2C1=O)C1C(c2ccccc2)c2sc(=O)[nH]c2SC31 (configuration not stated)	none
O=C1C(Cc2ccccc2)Nc2ncnc(N3CCCCC3)c2N1Cc1ccccc1 (configuration not stated)	none (no result: NS1 function inh)
O=C1CCCC/C1=C/NCc1ccc(F)cc1	none
Cc1ccc2nc(NNC(=O)c3ccc(S(=O)(=O)N4CCc5ccccc5C4)cc3)sc2c1	NS1 function inh 10µM, SARS PLpro yeast 5µM | Flu NS1 inh inconclusive
O=C(NC1CC1)c1ccc(CS(=O)(=O)c2c(Cl)cccc2Cl)o1	NS1 function inh 4.47µM | Flu NS1 inh inactive
CC(C)CC(C(=O)O)N1C(=O)C2C3CC(C2C1=O)C1C(c2ccccc2)c2sc(=O)[nH]c2SC31 (configuration not stated)	NS1 function inh inconclusive | Flu NS1 inh inactive
C[C@H](NC(=O)c1nc[nH]c1C(=O)N[C@@H](Cc1ccccc1)C(=O)OCc1ccccc1)C(=O)OC(C)(C)C	NS1 function inh 10µM | Flu NS1 inh inactive
C[C@H](NC(=O)c1nc[nH]c1C(=O)N[C@@H](C)C(=O)OC(C)(C)C)C(=O)OCc1ccccc1	none
O=C(O)c1ccc2c(c1)C(=O)N([C@H](Cc1ccccc1)C(=O)O)C2=O	none (no result: NS1 function inh, AMA1-RON2 inh)
CCCN(CC(=O)Nc1ccccc1C)C(=O)Cc1n[nH]c(=O)c2ccccc12	none (no result: NS1 function inh)
COc1ccccc1NS(=O)(=O)c1ccc(Cl)c(NC(=S)NC(=O)C2CCCC2)c1	NS1 function inh 12.6µM | Flu NS1 inh inactive
Cc1ccc(N2C(=O)NC(=O)C3(Cc4ccccc4N4CCCC43)C2=O)cc1 (configuration not stated)	NS1 function inh inconclusive
CCC(=O)Nc1sc2c(c1C(N)=O)CCC2	none
CC1(C)NC(=S)NC1=S	none (no result: NS1 function inh, SARS PLpro yeast)
C[C@H]1c2cccc(O)c2C(O)=C2C(=O)[C@]3(O)C(O)=C(C(N)=O)C(=O)[C@@H](N(C)C)[C@@H]3[C@@H](O)[C@@H]21	AMA1-RON2 inh inconclusive
O=C1CNC(=S)N1CCc1ccc(O)c(O)c1	NS1 function inh inconclusive | Flu NS1 inh inactive
OC(Cc1nc2ccccc2[nH]1)c1ccccc1Cl (configuration not stated)	NS1 function inh 0.282µM | Flu NS1 inh inactive
COc1ccccc1N(CC(=O)NC(C)(C)C)C(=O)CCC(=O)Nc1nccs1	none
CC(C)c1ccc(NC2CCCN(C(=O)CCn3cnnn3)C2)cc1 (configuration not stated)	none
CCOC(=O)C1=C(CSc2nc(-c3ccccc3)ccc2C#N)OC(N)=C(C#N)C1c1ccccc1 (configuration not stated)	none
CN1CCN(Cc2cc(C(C)(C)C)c(O)c(C(C)(C)C)c2)CC1	none
O=S(=O)(c1ccc2nc(-c3ccco3)c(-c3ccco3)nc2c1)N1CCOCC1	NS1 function inh 1µM | Flu NS1 inh inactive
C[C@H]1c2cccc(O)c2C(O)=C2C(=O)[C@]3(O)C(O)=C(C(N)=O)C(=O)C(N(C)C)[C@@H]3[C@@H](O)C21 (some centres not stated)	NS1 function inh 7.1µM (no result: AMA1-RON2 inh, SARS PLpro yeast) | Flu NS1 inh inactive
Cc1c(C(=O)O)nn(-c2cccc(C(F)(F)F)c2)c(=O)c1C#N	none
CCOC(=O)N1CCN(c2c(NCCCN(CC)Cc3ccccc3)c(=O)c2=O)CC1	NS1 function inh 1µM | Flu NS1 inh inactive
COc1ccc(C2=Nc3cccc4cccc(c34)N2)cc1	NS1 function inh 3.5µM | Flu NS1 inh inactive
O=C(CNc1ccccc1F)Nc1cccc2ccccc12	none
COc1cc(/C=N/NC(=O)c2ccc(CN3C(=O)c4cccc5cccc3c45)cc2)cc(OC)c1O	NS1 function inh 13µM | Flu NS1 inh inactive
Cc1c(C(=O)NCc2ccc(F)cc2)sc(=O)n1Cc1ccc(Cl)c(Cl)c1	none (no result: NS1 function inh, SARS PLpro yeast)
COc1ccccc1CNc1ccc(CNc2ncn[nH]2)cc1	none
O=C(Nc1ccc(O)c(-c2nc3ccccc3o2)c1)C1(c2ccc([N+](=O)[O-])cc2)CCCC1	NS1 function inh 8.9µM | Flu NS1 inh inactive
O=C(CSc1ccccc1)NCC(c1ccco1)N1CCCCC1 (configuration not stated)	none (no result: NS1 function inh)
CC1(C)N=C(c2ccc(Cl)cc2)C(=O)N1	none
CC(=O)NC1C(=O)N(CCN2CCOCC2)c2ccc(Cl)cc21 (configuration not stated)	AMA1-RON2 inh inconclusive
CCOC(=O)N1CCN(c2c(NCCCN(CC)CC)c(=O)c2=O)CC1	none
Cc1cc(C(=O)Nc2nnc(-c3ccccc3)s2)no1	NS1 function inh inconclusive | Flu NS1 inh inconclusive
CCOC(=O)C(NC(C)=O)C(=O)Nc1ccc(C)cc1C (configuration not stated)	none
CC(=O)c1c(C)[nH]c(C(=O)OCC(=O)N2CCc3ccccc32)c1C	NS1 function inh 4.47µM | Flu NS1 inh inactive
CCOc1cc(/C=N\NC(=O)c2ccc(NC(=O)C(C)(C)C)cc2)ccc1OC(=O)c1cccc(C)c1	none
COc1ccccc1C/C(N)=N/OC(=O)COc1cccc(C)c1	none
Cc1ccnc(NC(=S)NC(=O)c2ccco2)c1	none
O=C(O)c1ccn2c(C(=O)c3ccccc3)c(-c3ccccc3)cc2c1	none
CCOC(=O)COc1c(OC)cc(Cl)cc1C1Nc2ccccc2C(=O)N1c1ccccc1 (configuration not stated)	none
O=C(NC(=S)N1CCCCC1)C12CC3CC(CC(C3)C1)C2	SARS PLpro yeast inconclusive
COc1cc(F)ccc1-c1csc(C(O)c2ccccc2)n1 (configuration not stated)	none (no result: NS1 function inh, SARS PLpro yeast)
O=C(C[n+]1cccc2ccccc21)c1ccccc1	none
CCCc1nc2ccccc2c(=O)n1-c1c(C)n(C)n(-c2ccccc2)c1=O	NS1 function inh 4.5µM | Flu NS1 inh inactive
